Bioassay records (PubChem BioAssay)
A selection: hits, their analogues and other compounds. The true share with any hit is near 4.3%.
FGF22 binding: binders of recombinant human FGF22 by thermal shift. activity (Tm shift, normalised), % at 9.99 µM. Q9HCT0. 1.5% of 340,000 active. AID 651658. SYPRO orange fluorescence; percent of sucrose octasulfate shift, DMSO zero;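 active = mean Tm shift, scaled 0 neutral to 100 positive control, at about 1.3% or above, every replicate too, limit read from the data; inconclusive = no clear call, values can overlap the other calls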
Target sequence (Q9HCT0 whole entry, looked up): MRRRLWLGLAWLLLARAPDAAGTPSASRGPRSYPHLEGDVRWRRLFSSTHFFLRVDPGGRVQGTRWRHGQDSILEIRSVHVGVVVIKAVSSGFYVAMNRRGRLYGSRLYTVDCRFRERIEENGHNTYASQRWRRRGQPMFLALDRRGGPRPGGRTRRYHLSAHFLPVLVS
SMARCA2 activ: increases SMARCA2 function in MMTV reporter cells; MG213 cells, MMTV-luciferase reporter, dexamethasone, overnight; activation, % at 9.1 µM; 1% of 370,000 active; in the data active = activation above about 7.8%;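 also: 0% = vehicle wells and 100% = reference activator wells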
MLL AF4-AF9 inh: blocks AF4 peptide binding to human AF9 | P42568 | AlphaScreen, biotin-AF4 peptide binding to FLAG-AF9 | inhibition, % at 10 µM | 0.47% of 350,000 active | AID 651704;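 active = every replicate reaching a set inhibition limit, whatever the replicate mean, cut at about 25% in these data; inconclusive = mean inhibition reaches that limit but some replicates miss it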;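 also: 0% = plate neutral control median and 100% = total signal loss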
esBAF inh: SWI/SNF esBAF complex inhibition; AID 602393; mouse ES cells, Bmi1-luciferase knock-in reporter, 24 h; 100% = twice the neutral-well signal; reporter increase, % at 12.5 µM; 2% of 350,000 active; in the data active = activation above about 40%; inconclusive = no clear call, values can overlap the other calls;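 also: 0% = median of the plate's neutral control wells and 100% = double that signal; a rise in the Bmi1 reporter signal indicates esBAF inhibition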
Wnt bcat act: Wnt/beta-catenin pathway activation | Wnt/beta-catenin reporter cell assay, activator, plate reader | activation, % at 9.35 µM | 1.2% of 300,000 active; in the data active = activation above about 30%, passing the limit was not always enough; inconclusive = no clear call, values can overlap the other calls;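 also: 0% = neutral control wells and 100% = positive control wells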
MITF TRPM1 HTS: MITF TRPM1 promoter activation in melanoma cells; SK-MEL-5 TRPM1-promoter luciferase, 24 h; % of positive control, neutral wells = 0; activation, % at 12.5 µM; 0.75% of 300,000 active; AID 588334;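 active = mean activation of at least 80% with every replicate also reaching 80%; inconclusive = mean reaches 80% but some replicate falls short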;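 also: 0% = neutral control wells and 100% = parthenolide positive control wells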
esBAF Ring1 qPCR: confirmation of esBAF inhibitors: Ring1 de-repression in mouse ESCs. AID 743176. mouse ESC E14, Ring1 mRNA RT-qPCR fold change. shares compounds with esBAF inh. fold change at 33 µM. 550 tested, under 10 active;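 active = Ring1 gene expression raised more than 2-fold over untreated cells in both replicates at either tested dose; inconclusive = only one replicate above 2-fold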;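 also: Ring1 transcript normalised to actin housekeeping signal by TaqMan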
esBAF Fgf4 qPCR: confirmation of esBAF inhibitors: Fgf4 repression in mouse ESCs; shares compounds with esBAF inh; mouse ESC E14, Fgf4 mRNA qPCR fold change; active compounds read low; Fgf4 expression fold change at 33 µM; 4% of 550 active; AID 743177;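 active = Fgf4 expression under 0.8 fold of control in both repeat measurements at one or both tested doses; inconclusive = under 0.8 fold in just a single repeat measurement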;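 also: Fgf4 transcript normalised to actin in duplex TaqMan qPCR; cells exposed to compound for 24 h before lysis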
esBAF Bmi1 qPCR: esBAF inhibition confirmed by Bmi1 de-repression. 550 tested, under 10 active. shares compounds with esBAF inh. fold change at 33 µM. mouse ESE14 ES cells, Bmi1 mRNA qPCR fold; active compounds read high. AID 743180;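 active = Bmi1 expression fold change above 6 at either tested concentration, seen in replicate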;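 also: higher fold means more Bmi1 de-repression and stronger esBAF inhibition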
A549 tox SP: cytotoxicity in A549 cells; 550 tested, under 10 active; shares compounds with esBAF inh; plate reader; AID 743188; cell viability change % (negative = cytotoxic), % at 25 µM, hits read low; call rule not given here
HepG2 tox SP: cytotoxicity in HepG2 cells. shares compounds with esBAF inh. plate reader; active compounds read low. activity change, negative = inhibition, % at 25 µM. 4% of 550 active; in the data active = activity change below about -50%
HEK293 tox SP: kills or reduces viability of HEK293 cells. shares compounds with esBAF inh. HEK293 cytotoxicity, plate reader. 3% of 550 active. activity change, negative = inhibition, % at 25 µM, hits read low. AID 743190; in the data active = activity change below about -38%, passing the limit was not always enough
Numbers without * were called inactive.

CCN(CC)C(=O)Oc1ccc2c(=O)c(-c3ccc(OC)cc3)coc2c1 was read as FGF22 binding 0, SMARCA2 activ 0, MLL AF4-AF9 inh 4, esBAF inh 61*, Wnt bcat act 20, MITF TRPM1 HTS inconclusive, esBAF Ring1 qPCR 1.1, esBAF Fgf4 qPCR 0.83, esBAF Bmi1 qPCR 1.6, A549 tox SP -6, HepG2 tox SP 2 and HEK293 tox SP -6.
O=C1c2ccccc2C(=O)N1C[C@@H]1CCCN(Cc2ccc(OCCO)cc2)C1 was read as FGF22 binding 0 and MLL AF4-AF9 inh 1.
CCNC(=O)C[C@H]1CC[C@H]2[C@H](COc3ccc(NS(=O)(=O)c4ccccc4C)cc3C(=O)N2C)O1 was read as FGF22 binding 0, MLL AF4-AF9 inh -2 and esBAF inh 2.
COc1cccc(NC(=O)c2ccccc2Br)c1 was read as FGF22 binding 0, SMARCA2 activ 3, MLL AF4-AF9 inh -13, esBAF inh 57*, Wnt bcat act 4, esBAF Ring1 qPCR 1.3, esBAF Fgf4 qPCR 1, esBAF Bmi1 qPCR 1.4, A549 tox SP -8, HepG2 tox SP -23 and HEK293 tox SP -12.
`Nc1ccc(C#Cc2ccc3c(=O)c4ccccc4oc3c2)cc1` gave FGF22 binding 0, SMARCA2 activ 3, MLL AF4-AF9 inh -5, esBAF inh 79*, Wnt bcat act 25, MITF TRPM1 HTS 111*, esBAF Ring1 qPCR 0.85, esBAF Fgf4 qPCR 0.56*, esBAF Bmi1 qPCR 3.5, A549 tox SP -14, HepG2 tox SP -1 and HEK293 tox SP -11.
O=C(Nc1ccc(F)c(Cl)c1)c1cc(C2CCCN(C(=O)C3CC3)C2)on1 (stereo unspecified) was read as FGF22 binding 0, SMARCA2 activ 0, MLL AF4-AF9 inh 4, esBAF inh 77*, Wnt bcat act 38*, esBAF Ring1 qPCR 1.4, esBAF Fgf4 qPCR 0.98, esBAF Bmi1 qPCR 2, A549 tox SP -7, HepG2 tox SP -5 and HEK293 tox SP -7.
Screening Cc1noc(C)c1S(=O)(=O)N(C)C[C@@H]1OCCCC[C@@H](C)Oc2ccc(NC(=O)Nc3ccc4c(c3)OCO4)cc2C(=O)N([C@@H](C)CO)C[C@H]1C returned FGF22 binding 0 and esBAF inh 2.
For Cn1cccc1C(=O)NC1CCCCCC1 the results were FGF22 binding 0, SMARCA2 activ 4, MLL AF4-AF9 inh -2, esBAF inh 64*, Wnt bcat act 17, MITF TRPM1 HTS 96*, esBAF Ring1 qPCR 1.1, esBAF Fgf4 qPCR 0.8, esBAF Bmi1 qPCR 1.5, A549 tox SP -14, HepG2 tox SP -49 and HEK293 tox SP -19.
For Cc1ccc(-n2nnc(-c3cccnc3)n2)cc1 the results were FGF22 binding 0, SMARCA2 activ 5, MLL AF4-AF9 inh -8, esBAF inh 60*, Wnt bcat act 22, MITF TRPM1 HTS 102*, esBAF Ring1 qPCR 1.2, esBAF Fgf4 qPCR 1, esBAF Bmi1 qPCR 1.5, A549 tox SP -3, HepG2 tox SP -10 and HEK293 tox SP 16.
Cc1ccc2c3c([nH]c2c1C)-c1nonc1CC3 was read as SMARCA2 activ -2, esBAF inh 55*, Wnt bcat act 11, MITF TRPM1 HTS 47, esBAF Ring1 qPCR 1.2, esBAF Fgf4 qPCR inconclusive, esBAF Bmi1 qPCR 1.8, A549 tox SP -3, HepG2 tox SP -34 and HEK293 tox SP -24.
COc1ccc2c3c([nH]c2c1)[C@H](CO)N(C(C)=O)CC31CCN(Cc2ccccc2Cl)CC1 was read as FGF22 binding 0 and MLL AF4-AF9 inh 2.
For COCCNC(=O)c1cccc2c(-c3cccc(C(N)=O)c3)coc12 the results were FGF22 binding 0, SMARCA2 activ 5, MLL AF4-AF9 inh -3, esBAF inh 2 and Wnt bcat act 0.
For O=C(Cc1ccccc1)N/N=C/c1ccccc1OCc1ccc(Cl)cc1 the results were SMARCA2 activ 1, esBAF inh 101*, MITF TRPM1 HTS 69, esBAF Ring1 qPCR 1.2, esBAF Fgf4 qPCR inconclusive, esBAF Bmi1 qPCR 2.7, A549 tox SP -17, HepG2 tox SP 10 and HEK293 tox SP -14.
Screening O=C(C[C@H]1C=C[C@H](NC(=O)C2CC2)[C@@H](CO)O1)Nc1ccccc1 returned FGF22 binding 0, MLL AF4-AF9 inh 0 and esBAF inh -4.
CC(=O)Nc1cc2c3c(cccc3c1)-c1ccccc1-2 was read as FGF22 binding 0, SMARCA2 activ 0, MLL AF4-AF9 inh -2, esBAF inh 70*, Wnt bcat act 6, MITF TRPM1 HTS 34, esBAF Ring1 qPCR 1.3, esBAF Fgf4 qPCR inconclusive, esBAF Bmi1 qPCR 1.5, A549 tox SP -5, HepG2 tox SP 27 and HEK293 tox SP -7.
C[C@@H]1CN([C@@H](C)CO)C(=O)c2cc(NS(=O)(=O)c3cn(C)cn3)ccc2O[C@H]1CN(C)C was read as FGF22 binding 0, MLL AF4-AF9 inh -1 and esBAF inh -1.
For C[C@@H]1CN([C@H](C)CO)C(=O)c2cc(NS(=O)(=O)c3ccccc3)ccc2O[C@@H](C)CCCCO[C@@H]1CN(C)C(=O)Cc1ccccc1 the results were FGF22 binding 0, MLL AF4-AF9 inh 1 and esBAF inh -3.
For CCS(=O)(=O)Nc1ccc2c(c1)C(=O)N(C)C[C@@H](OC)[C@H](C)CN(C(=O)COC)[C@@H](C)CO2 the results were MLL AF4-AF9 inh -2 and esBAF inh -4.
Screening CN(C)c1ccc(-c2cc(O)c3ncccc3c2)cc1 returned FGF22 binding 0, SMARCA2 activ 4, MLL AF4-AF9 inh 15, esBAF inh -9, Wnt bcat act 13 and MITF TRPM1 HTS 20.
